Measurements as given in PubChem BioAssay.
The source made the active and inactive calls.

How the values were obtained:
[1] = E. coli DRC41 culture turbidity changes, primary screen, E. coli filamentation inducer project, strain DRC41, OD650, 48 h (AID 1152);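 also: E. coli MC1000 strain DRC41 lacking acrAB efflux pump and sulA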; settings: E. coli DRC41 (acrAB sulA), higher = more signal, called active from +8 up or from −8 down
[2] = small-molecule binders of probe aLefty1, primary screen, biochemical, small-molecule microarray, 635/667 nm fluorescence (AID 1153); settings: higher = more signal;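 also: score merges spot fluorescence with signal-to-noise ratio from the scanned slide images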
[3] = PSAC antagonists in infected red cells, primary screen, cell-based, P. falciparum Indochina, OD700, 1 h (AID 1154); settings: P. falciparum Indochina infected RBC osmotic lysis, higher = more signal, called active from +8 up or from −8 down
[4] = PSAC antagonists in infected red cells, primary screen, cell-based, P. falciparum Indochina, OD700, 2 h (AID 1155);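 also: lysis reports solute entry through the parasite surface anion channel PSAC; channel blockers reduce lysis of infected cells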; settings: P. falciparum Indochina infected erythrocytes, osmotic lysis OD700; higher = more signal, called active from +8 up or from −8 down
[5] = osmotic lysis modulators in infected erythrocytes, primary screen, PSAC antagonist project, cell-based, P. falciparum Indochina, OD700, 3 h (AID 1156); settings: higher = more signal, called active from +8 up or from −8 down
[6] = PSAC antagonists in infected red cells, primary screen, cell-based, P. falciparum Indochina, OD700, 18 h (AID 1157); settings: P. falciparum Indochina infected erythrocytes, osmotic lysis OD700, 18 h; higher = more signal, called active from +8 up or from −8 down
[7] = modulators of S6 phosphorylation in cells, primary screen, cell-based, A549, cytoblot, luminescence, serum-stimulated (AID 1158); settings: A549 phospho-S6 cytoblot, 5 h, higher = more signal;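 also: serum-stimulated A549 lung adenocarcinoma cells; signal is phosphorylated S6 detected by cytoblot immunostaining with HRP secondary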
[8] = target: NADPH oxidase 2 (Homo sapiens) (UniProt P04839); assay: NOX2-dependent H2O2 signal modulators, primary screen, NOX inhibitor project, cell-based, HEK293-NOX2, PMA-stimulated, Amplex Red fluorescence (AID 1159); settings: 45 min, higher = more signal, called active from +8 up or from −8 down; also: test concentration not given here
Sequence of NADPH oxidase 2 (Homo sapiens) (P04839 whole entry, looked up): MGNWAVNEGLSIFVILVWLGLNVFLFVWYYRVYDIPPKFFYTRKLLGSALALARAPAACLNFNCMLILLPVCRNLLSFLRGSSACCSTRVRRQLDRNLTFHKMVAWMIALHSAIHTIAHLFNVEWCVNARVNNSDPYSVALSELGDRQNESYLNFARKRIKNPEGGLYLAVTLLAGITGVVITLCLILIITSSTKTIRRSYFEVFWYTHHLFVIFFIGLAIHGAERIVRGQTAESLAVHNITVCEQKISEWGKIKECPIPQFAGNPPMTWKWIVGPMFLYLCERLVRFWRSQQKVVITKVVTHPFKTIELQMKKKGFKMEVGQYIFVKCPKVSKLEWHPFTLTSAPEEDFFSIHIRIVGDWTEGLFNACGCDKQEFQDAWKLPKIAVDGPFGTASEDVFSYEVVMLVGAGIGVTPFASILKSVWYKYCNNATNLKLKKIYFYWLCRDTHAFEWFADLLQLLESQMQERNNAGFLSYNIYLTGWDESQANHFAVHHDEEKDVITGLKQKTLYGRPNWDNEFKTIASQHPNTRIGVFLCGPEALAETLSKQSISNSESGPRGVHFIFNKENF

[9] = target: NADPH oxidase 4 (Homo sapiens) (UniProt Q9NPH5); assay: NOX4-dependent H2O2 signal modulators, primary screen, NOX inhibitor project, cell-based, HEK293-NOX4, tetracycline-induced, Amplex Red fluorescence (AID 1160); settings: 45 min, higher = more signal, called active from +8 up or from −8 down
Sequence of NADPH oxidase 4 (Homo sapiens) (Q9NPH5 whole entry, looked up): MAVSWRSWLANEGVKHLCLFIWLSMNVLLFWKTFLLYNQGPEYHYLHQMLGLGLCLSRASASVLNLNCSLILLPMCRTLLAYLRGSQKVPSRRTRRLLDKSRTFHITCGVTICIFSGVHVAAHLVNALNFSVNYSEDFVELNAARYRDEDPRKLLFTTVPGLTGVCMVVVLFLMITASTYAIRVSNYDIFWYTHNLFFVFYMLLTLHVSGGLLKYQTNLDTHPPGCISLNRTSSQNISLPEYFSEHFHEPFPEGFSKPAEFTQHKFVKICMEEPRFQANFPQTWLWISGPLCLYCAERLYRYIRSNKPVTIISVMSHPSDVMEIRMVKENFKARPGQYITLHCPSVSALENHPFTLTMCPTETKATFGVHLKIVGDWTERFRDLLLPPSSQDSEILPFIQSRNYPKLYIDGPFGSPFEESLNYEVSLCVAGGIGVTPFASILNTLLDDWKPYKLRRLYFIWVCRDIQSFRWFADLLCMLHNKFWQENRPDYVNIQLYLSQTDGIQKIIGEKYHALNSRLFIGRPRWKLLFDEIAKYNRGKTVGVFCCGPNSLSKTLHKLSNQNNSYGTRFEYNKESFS

[10] = target: NADPH oxidase 5 (Homo sapiens) (UniProt Q96PH1); assay: NOX5-dependent H2O2 signal modulators, primary screen, NOX inhibitor project, cell-based, HEK293-NOX5, Amplex Red fluorescence (AID 1161); settings: HEK293-NOX5, ionomycin, 45 min, higher = more signal
Sequence of NADPH oxidase 5 (Homo sapiens) (Q96PH1 whole entry, looked up): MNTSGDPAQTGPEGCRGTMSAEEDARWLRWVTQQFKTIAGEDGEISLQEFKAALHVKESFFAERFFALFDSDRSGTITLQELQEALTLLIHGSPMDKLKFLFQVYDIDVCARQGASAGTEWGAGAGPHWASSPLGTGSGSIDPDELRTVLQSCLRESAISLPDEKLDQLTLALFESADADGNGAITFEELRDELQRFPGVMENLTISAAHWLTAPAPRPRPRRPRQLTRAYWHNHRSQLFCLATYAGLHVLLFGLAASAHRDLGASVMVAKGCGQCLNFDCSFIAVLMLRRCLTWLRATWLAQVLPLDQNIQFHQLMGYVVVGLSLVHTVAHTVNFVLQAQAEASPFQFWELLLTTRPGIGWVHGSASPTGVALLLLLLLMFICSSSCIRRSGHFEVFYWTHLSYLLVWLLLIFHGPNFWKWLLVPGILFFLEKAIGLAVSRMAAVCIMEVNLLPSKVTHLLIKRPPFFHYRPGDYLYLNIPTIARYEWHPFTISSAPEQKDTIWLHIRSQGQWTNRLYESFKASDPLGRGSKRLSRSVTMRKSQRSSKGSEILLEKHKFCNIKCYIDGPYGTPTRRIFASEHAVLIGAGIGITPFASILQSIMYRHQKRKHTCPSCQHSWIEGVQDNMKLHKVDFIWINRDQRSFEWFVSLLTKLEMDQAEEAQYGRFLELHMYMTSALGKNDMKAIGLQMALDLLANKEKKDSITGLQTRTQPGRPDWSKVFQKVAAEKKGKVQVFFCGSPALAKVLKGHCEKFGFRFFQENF

| SMILES | z-score [1] | composite z-score [2] | z-score [3] | z-score [4] | z-score [5] | z-score [6] | z-score [7] | z-score [8] | z-score [9] | z-score [10] |
| --- | --- | --- | --- | --- | --- | --- | --- | --- | --- | --- |
| [N-]=[N+]=NCc1ccccc1C[C@]1(C(=O)NCCN2CCOCC2)N=C(c2ccc(OCCCO)cc2)O[C@H]1c1ccccc1N=[N+]=[N-] | 0.991 (inactive) | 0.586 | 34.3 (active) | 31.4 (active) | 2.82 (inactive) | 8.68 (active) | -0.176 | -1.69 (inactive) | 0.636 (inactive) | -0.368 |
| COC(=O)[C@@]1(Cc2ccc(OC)cc2)[C@H]2c3cc(C(=O)N4CCCC4)n(Cc4cc(F)cc5c4OCOC5)c3C[C@H]2CN1C(=O)c1ccccc1 | -2.14 (inactive) | -0.12 | 1.15 (inactive) | 0.142 (inactive) | 0.951 (inactive) | 0.522 (inactive) | -0.0863 | -0.327 (inactive) | -1.94 (inactive) | -1.06 |
| C=CCC(OC(C)=O)[C@@H]1[C@@H](N(Cc2cccc3ccccc23)C(=O)c2cccc3ccccc23)c2cc(OCCCO)ccc2N1C(=O)c1ccc2ccccc2n1 (stereo not given in full) | -0.773 (inactive) | 0.0622 | 1.1 (inactive) | 0.613 (inactive) | -0.249 (inactive) | 0.532 (inactive) | 0.443 | -0.62 (inactive) | -0.419 (inactive) | -2.42 |
| CO[C@H]1O[C@H](CO)[C@@H](OC(=O)Nc2ccc3c(c2)OCO3)[C@H](OC(=O)Nc2ccccc2)[C@H]1OC(=O)Nc1ccccc1 | -0.495 (inactive) | 0.227 | 4.11 (inactive) | 0.777 (inactive) | 0.756 (inactive) | 0.421 (inactive) | 0.258 | -6.93 (inactive) | -0.649 (inactive) | -2.08 |
| Cc1ccc(S[C@]2(C(=O)NCC(C)C)CC(=O)N(Cc3ccccc3Cl)[C@@H]2c2ccc(CO)cc2)cc1 | -0.132 (inactive) | -0.188 | 1.14 (inactive) | 0.61 (inactive) | -0.23 (inactive) | 0.0839 (inactive) | 0.534 | -1.85 (inactive) | 0.717 (inactive) | -0.393 |
| COCCOC(=O)N1C(=O)[C@@]2(c3cc(C#CCNC(N)=O)ccc31)[C@H](c1ccc(O)cc1)N1[C@H](c3ccccc3)[C@H](c3ccccc3)OC(=O)[C@H]1[C@@H]2C(=O)Nc1nc2ccccc2s1 | 3.62 (inactive) | 0.144 | 1.13 (inactive) | -0.361 (inactive) | 0.284 (inactive) | -0.0972 (inactive) | 2.46 | 0.806 (inactive) | 0.969 (inactive) | 1.33 |
| C=CC[C@@]1(C(=O)N2CCOCC2)N=C(c2ccc(OCCCO)cc2)O[C@@H]1c1ccccc1N=[N+]=[N-] | 0.483 (inactive) | 0.571 | 35.1 (active) | 28.1 (active) | 3.17 (inactive) | 7.41 (inactive) | 1.92 | -2.14 (inactive) | -0.164 (inactive) | -2.02 |
| COc1cc(C(O)C2C=CC3C(=O)N(c4ccccc4)C(=O)C3N2Nc2ccc(C#N)cc2)cc(OC)c1OC (stereo not given) | -1.64 (inactive) | 0.233 | 24 (active) | 7.24 (inactive) | 0.86 (inactive) | 1.76 (inactive) | -1.15 | -2.04 (inactive) | -5.26 (inactive) | -5.34 |
| CN(C)C(=O)[C@]1(CCC(=O)OC(C)(C)C)N=C(c2ccc(OCCCO)cc2)O[C@@H]1c1ccccc1N=[N+]=[N-] | 0.761 (inactive) | 1.33 | 31 (active) | 29.8 (active) | 1.37 (inactive) | 2.34 (inactive) | -0.294 | -4.53 (inactive) | -0.32 (inactive) | -1.98 |
| O=C(CS)NCCCCCCNC(=O)[C@H]1C[C@H]2C(=O)NCC(=O)N2[C@H]1c1ccc(O)cc1 | -0.618 (inactive) | -0.0969 | 2.33 (inactive) | 0.141 (inactive) | -2.02 (inactive) | 0.23 (inactive) | -0.598 | 1.45 (inactive) | 0.407 (inactive) | -0.391 |
| CCOC(=O)C1=C[C@@H](C(C)C)N(S(=O)(=O)c2ccc(C)cc2)[C@H]1c1ccc(C(C)C)cc1 | -0.39 (inactive) | 0.262 | 0.431 (inactive) | 0.749 (inactive) | 0.4 (inactive) | 0.367 (inactive) | -0.234 | -0.5 (inactive) | -0.195 (inactive) | -0.151 |
| CC(C)c1ccc(NN2C(C(O)c3c(F)cccc3Cl)C=CC3C(=O)N(c4ccccc4)C(=O)C32)cc1 (stereo not given) | -2.03 (inactive) | 1.22 | 2.86 (inactive) | 1.18 (inactive) | 1.12 (inactive) | 1.02 (inactive) | -1.02 | -1.38 (inactive) | -5.38 (inactive) | -4.14 |
| COCCOC(=O)N1C(=O)[C@@]2(c3cc(C#Cc4ccc(OC)cc4)ccc31)[C@H](C(=O)N1CCN(c3ncccn3)CC1)[C@H]1C(=O)O[C@H](c3ccccc3)[C@H](c3ccccc3)N1[C@@H]2c1ccc(O)cc1 | 0.831 (inactive) | 0.0773 | 1.39 (inactive) | -0.306 (inactive) | -0.119 (inactive) | -0.541 (inactive) | 1.59 | 0.586 (inactive) | 0.19 (inactive) | 1.98 |
